# Assay results reported in a collection of fitness landscapes (doi:10.1126/science.1257360).
# The full ranking holds about 140,000 sequences; the median of “enrichment ratio after two sorts for PhoP signalling” is about 0, and the highest 2% start at about 11. Shown is part of a subset that was picked to be rich in the highest values.
# B1: PhoQ; a variant is named by its letters at X, in order, P23837 (parent)
# chain: MKKLLRLFFPLSLRVRFLLATAAVVLVLSLAYGMVALIGYSVSFDKTTFRLLRGESNLFYTLAKWENNKLHVELPENIDKQSPTMTLIYDENGQLLWAQRDVPWLMKMIQPDWLKSNGFHEIEADVNDTSLLLSGDHSIQQQLQEVREDDDDAEMTHSVAVNVYPATSRMPKLTIVVVDTIPVELKSSYMVWSWFIYVLSANLLLVIPLLWVAAWWSLRPIEALAKEVRELEEHNRELLNPATTRELTSLVRNLNRLLKSERERYDKYRTTLTDLTHSLKTPLXXLQXXLRSLRSEKMSVSDAEPVMLEQISRISQQIGYYLHRASMRGGTLLSRELHPVAPLLDNLTSALNKVYQRKGVNISLDISPEISFVGEQNDFVEVMGNVLDNACKYCLEFVEISARQTDEHLYIVVEDDGPGIPLSKREVIFDRGQRVDTLRPGQGVGLAVAREITEQYEGKIVAGESMLGGARMEVIFGRQHSAPKDE
# Variants of: B1
# Assay: enrichment ratio after two sorts for PhoP signalling (ratio (wild type AVST 3.29)); higher = more functional
# Settings: with PhoP (E. coli)
row,Variant,enrichment ratio
1,KFQG,≤ 0.25
2,GWTL,≤ 0.25
3,DYTL,≤ 0.25
4,YESY,≤ 0.25
5,RHIC,0.278
6,ATKV,≤ 0.25
7,IHFF,≤ 0.25
8,YYCV,≤ 0.25
9,TMCK,3.91
10,DMCT,≤ 0.25
11,TMCT,19.5
12,TMCI,12.4
13,NMCT,≤ 0.25
14,TMCA,8.5
15,YSWE,≤ 0.25
16,AFNE,≤ 0.25
17,WHNP,≤ 0.25
18,KYAG,≤ 0.25
19,SPAG,≤ 0.25
20,DPAG,≤ 0.25
21,SQAG,25.9
22,SAVG,0.763
23,STAG,9.55
24,SFAG,0.768
25,SAAG,14.1
26,SEAG,12.1

row,Variant,enrichment ratio
1,RRVI,≤ 0.25
2,FDPS,≤ 0.25
3,DHTW,≤ 0.25
4,SQMG,20.8
5,SYIG,11.3
6,SYHG,≤ 0.25
7,SYMG,12.5
8,SDIG,≤ 0.25
9,STMG,9.85
10,DPMG,≤ 0.25
11,KYIG,≤ 0.25
12,SYEG,≤ 0.25
13,WYLE,≤ 0.25
14,LKTQ,≤ 0.25
15,HHMC,≤ 0.25
16,FFEW,≤ 0.25
17,SADI,≤ 0.25
18,SNGG,7.77
19,TNLA,8.08
20,RGND,≤ 0.25
21,TGNG,23.3
22,NQNG,≤ 0.25
23,IQNG,≤ 0.25
24,AQNG,28.2
25,NGNG,≤ 0.25
26,PGNG,≤ 0.25

row,Variant,enrichment ratio
1,VKSA,≤ 0.25
2,NIRT,≤ 0.25
3,AVYH,0.253
4,INLE,≤ 0.25
5,DITL,≤ 0.25
6,KYTL,≤ 0.25
7,GMTL,15.2
8,CTTL,≤ 0.25
9,TTTL,13.4
10,SITL,18.5
11,LTTL,≤ 0.25
12,SSTL,14
13,SFTL,1.44
14,SRTL,0.897
15,GVTL,8.09
16,FVTL,1.5
17,MWFH,≤ 0.25
18,PGWI,≤ 0.25
19,ESFA,≤ 0.25
20,HNYP,≤ 0.25
21,MKHE,≤ 0.25
22,GLGE,≤ 0.25
23,GQQP,≤ 0.25
24,FLMS,≤ 0.25
25,ANVH,≤ 0.25
26,MNTL,3.28

row,Variant,enrichment ratio
1,FQTL,1.49
2,WNTL,≤ 0.25
3,GNTL,6.85
4,SNTL,14.6
5,SQTL,12.3
6,IQTL,≤ 0.25
7,TWTL,≤ 0.25
8,GTTL,11.7
9,FTTL,3.67
10,TNTL,14
11,QCRR,≤ 0.25
12,NVGP,≤ 0.25
13,SGTL,7.51
14,WPCQ,≤ 0.25
15,HKKN,≤ 0.25
16,PVRE,≤ 0.25
17,NYRG,≤ 0.25
18,KCTL,≤ 0.25
19,FCTL,≤ 0.25
20,KFTL,≤ 0.25
21,PLTL,≤ 0.25
22,SVWL,≤ 0.25
23,TCTL,20.7
24,SLTL,15.2
25,SCTL,14.2
26,SVTL,12.2

row,Variant,enrichment ratio
1,VCTL,6.03
2,WLTL,0.379
3,EAPT,≤ 0.25
4,TVGM,10.4
5,MWTK,≤ 0.25
6,AEKL,≤ 0.25
7,ARYC,≤ 0.25
8,ESWQ,≤ 0.25
9,HSSR,≤ 0.25
10,LRFQ,≤ 0.25
11,QETL,≤ 0.25
12,ITTL,0.464
13,VLTL,3.19
14,FLTL,0.273
15,STTL,16.6
16,SETL,14.8
17,YTTL,3.18
18,TLTL,14.1
19,NETL,≤ 0.25
20,MHRQ,≤ 0.25
21,GSPC,≤ 0.25
22,QHLF,≤ 0.25
23,RLFC,≤ 0.25
24,NYDD,≤ 0.25
25,RDCN,≤ 0.25
26,EACS,≤ 0.25

row,Variant,enrichment ratio
1,MLAN,≤ 0.25
2,KCYQ,≤ 0.25
3,MLYD,≤ 0.25
4,MEYQ,≤ 0.25
5,MCYQ,17.2
6,NCYQ,≤ 0.25
7,MLYQ,18.8
8,MADQ,≤ 0.25
9,VHFE,≤ 0.25
10,ESLL,0.525
11,ELNQ,≤ 0.25
12,LNML,2.48
13,GIML,8.24
14,YNML,13.9
15,TNML,1.41
16,MNML,24.9
17,MNMI,4
18,YNSK,≤ 0.25
19,GGML,15.7
20,VGML,8.33
21,GQML,7.95
22,GNML,12.2
23,YNNL,≤ 0.25
